Each compound was assayed on WNK1. Details: concentration: 1 μM, replicates: in singlicate; n = 1.
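Further: KINOMEscan kinase panel screen.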

Structure (SMILES) | %Inh
Nc1nc(N)c2nc(-c3ccccc3)[nH]c2n1 [SKF-12778] | 9%
COc1cc2nccc(Nc3cccc(Oc4ccccc4)c3)c2cc1OC.Cl [GW284543] | 0%
CCc1ccc(-c2ccc3c(c2)-c2nn(C)cc2S(=O)(=O)N3C)cc1 | 6%
O=C(NCc1cccs1)c1cc(C(=O)c2c(Cl)cccc2Cl)c[nH]1 [GW823670] | 0%
CCCC(=O)Nc1n[nH]c2ncc(-c3cccc4ccccc34)cc12 [SB-642057] | 12%
CCC(=O)c1c(-c2ccccc2)c2cc(Cl)ccc2c(=O)n1Cc1cc(S(C)(=O)=O)n(CC(F)F)n1 | 0%
Nc1ncnc2c1ncn2-c1cccc(F)c1 [SKF-97560] | 3%
Cc1c(Cn2c(C)nn3c(=O)cc(N4CCO[C@H](C)C4)nc23)cccc1C(F)(F)F [GSK2373690] | 11%
COc1cc(Nc2nccc(N3CCC(NC(=O)C4COc5ccccc5O4)C3)n2)cc(OC)c1OC (stereo not drawn) [GSK1379761] | 1%
Cc1ccccc1COc1cc(-n2cnc3cc(Cl)ccc32)sc1C(N)=O [GW813349] | 0%
Cc1ccc(-c2ccc3c(ccc4sc5c(c43)NC[C@@H](C)N=C5N(C)C)n2)cn1 | 0%
Fc1cccc(CSc2nnc(-c3ccc4c(c3)CCO4)o2)c1 | 0%
CN1C(=O)C(Nc2cc(Cl)c(O)c(Cl)c2)=C(c2ccc(Cl)cc2)C1=O [SB-404321] | 0%
CCC(=O)c1c(-c2ccccc2)c2cc(Cl)ccc2c(=O)n1Cc1ccc(C(=O)O)cc1 | 0%
COc1cc(Nc2nccc(N3CCC(NC(=O)C(C)c4ccc(Cl)cc4)C3)n2)cc(OC)c1OC (stereo not drawn) [GSK1379757] | 9%
C[C@@H]1CC[C@H](C(=O)NC2CCCCC2)CN1c1cc(-c2ccc3c(N)n[nH]c3c2)nc(N)n1 [GSK2291363] | 16%
COc1ccc(-c2coc3ccc(-c4nnc(SCc5cccc(C#N)c5)o4)cc23)cc1 | 0%
CCS(=O)c1ccc(-c2coc3ccc(-c4nnc(C)o4)cc23)cc1 (stereo not drawn) | 0%

Structure (SMILES) | %Inh
Cc1cc(Nc2nc(-c3cccc(C)n3)nc3ccccc23)ccn1 [GW872411] | 0%
COC(=O)c1c(-c2ccccc2)c2cc(Br)ccc2c(=O)n1Cc1ccc(S(C)(=O)=O)cc1 | 0%
Nc1nccc2scc(-c3ccc4c(c3)CCN4C(=O)Cc3ccccc3)c12 [GSK2576924] | 17%
O=C(NCCNc1ccnc(Nc2ccc(F)cc2)n1)Nc1ccc2c(c1)OCO2 [GSK1379882] | 5%
COC(=O)c1c(-c2ccccc2)c2cc(Br)ccc2c(=O)n1Cc1ccc(NC(=O)CCC(=O)O)cc1 | 0%
Nc1ncnc2c1ncn2-c1ccc(Cl)cc1 [AH2635] | 0%
O=C(Nc1n[nH]c2cc(-c3ccccc3F)ccc12)C1CC1 [SB-733371] | 0%
Nc1n[nH]c2nnc(-c3ccccc3)c(-c3ccccc3)c12 [GW554060] | 3%
FC(F)(F)c1ccc(-c2ncn(CCCN3CCOCC3)c2-c2ccncc2)cc1 [SB-217780] | 20%
COc1ccc(-n2cnc3c(N)ncnc32)cc1 [SKF-97236] | 11%
CCC(=O)c1c(-c2ccccc2)c2cc(Cl)ccc2c(=O)n1Cc1cc(C(=O)NC2CC2)n(C)n1 | 0%
CCC(=O)c1c(-c2ccccc2)c2cc(Cl)ccc2c(=O)n1Cc1cc(S(C)(=O)=O)n(CCC(C)(C)O)n1 | 0%
COC(=O)c1c(-c2ccccc2)c2cc(C)ccc2c(=O)n1Cc1ccccc1 | 0%
COc1cc(Nc2ccnc3ccc(C(F)(F)F)cc23)cc(OC)c1OC [GW577382] | 8%
COc1ccc(-c2cc3c(C)nc(N)nc3n([C@H]3CC[C@H](OCCO)CC3)c2=O)cn1 | 0%
Cc1nnc(-c2ccc3ncn(-c4ccc(S(C)=O)cc4)c3c2)o1 (stereo not drawn) | 0%
COc1cc2ncn(-c3cc(OCc4ccc(S(C)(=O)=O)cc4)c(C(N)=O)s3)c2cc1OC [GW869979] | 0%
CCC(=O)c1c(-c2ccccc2)c2cc(Cl)ccc2c(=O)n1Cc1cc(S(C)(=O)=O)n(CC(N)=O)n1 | 0%

Each compound was assayed on WNK2. Details: concentration: 1 μM, replicates: in singlicate; n = 1.

Structure (SMILES) | %Inh
Nc1nc(N)c2nc(-c3ccccc3)[nH]c2n1 [SKF-12778] | 9%
COc1cc2nccc(Nc3cccc(Oc4ccccc4)c3)c2cc1OC.Cl [GW284543] | 11%
CCc1ccc(-c2ccc3c(c2)-c2nn(C)cc2S(=O)(=O)N3C)cc1 | 0%
O=C(NCc1cccs1)c1cc(C(=O)c2c(Cl)cccc2Cl)c[nH]1 [GW823670] | 0%
CCCC(=O)Nc1n[nH]c2ncc(-c3cccc4ccccc34)cc12 [SB-642057] | 6%
CCC(=O)c1c(-c2ccccc2)c2cc(Cl)ccc2c(=O)n1Cc1cc(S(C)(=O)=O)n(CC(F)F)n1 | 0%
Nc1ncnc2c1ncn2-c1cccc(F)c1 [SKF-97560] | 73%
Cc1c(Cn2c(C)nn3c(=O)cc(N4CCO[C@H](C)C4)nc23)cccc1C(F)(F)F [GSK2373690] | 4%
COc1cc(Nc2nccc(N3CCC(NC(=O)C4COc5ccccc5O4)C3)n2)cc(OC)c1OC (stereo not drawn) [GSK1379761] | 19%
Cc1ccccc1COc1cc(-n2cnc3cc(Cl)ccc32)sc1C(N)=O [GW813349] | 0%
Cc1ccc(-c2ccc3c(ccc4sc5c(c43)NC[C@@H](C)N=C5N(C)C)n2)cn1 | 0%
Fc1cccc(CSc2nnc(-c3ccc4c(c3)CCO4)o2)c1 | 14%
CN1C(=O)C(Nc2cc(Cl)c(O)c(Cl)c2)=C(c2ccc(Cl)cc2)C1=O [SB-404321] | 35%
CCC(=O)c1c(-c2ccccc2)c2cc(Cl)ccc2c(=O)n1Cc1ccc(C(=O)O)cc1 | 0%
COc1cc(Nc2nccc(N3CCC(NC(=O)C(C)c4ccc(Cl)cc4)C3)n2)cc(OC)c1OC (stereo not drawn) [GSK1379757] | 0%
C[C@@H]1CC[C@H](C(=O)NC2CCCCC2)CN1c1cc(-c2ccc3c(N)n[nH]c3c2)nc(N)n1 [GSK2291363] | 4%
COc1ccc(-c2coc3ccc(-c4nnc(SCc5cccc(C#N)c5)o4)cc23)cc1 | 0%
CCS(=O)c1ccc(-c2coc3ccc(-c4nnc(C)o4)cc23)cc1 (stereo not drawn) | 3%

Structure (SMILES) | %Inh
Cc1cc(Nc2nc(-c3cccc(C)n3)nc3ccccc23)ccn1 [GW872411] | 0%
COC(=O)c1c(-c2ccccc2)c2cc(Br)ccc2c(=O)n1Cc1ccc(S(C)(=O)=O)cc1 | 13%
Nc1nccc2scc(-c3ccc4c(c3)CCN4C(=O)Cc3ccccc3)c12 [GSK2576924] | 26%
O=C(NCCNc1ccnc(Nc2ccc(F)cc2)n1)Nc1ccc2c(c1)OCO2 [GSK1379882] | 18%
COC(=O)c1c(-c2ccccc2)c2cc(Br)ccc2c(=O)n1Cc1ccc(NC(=O)CCC(=O)O)cc1 | 26%
Nc1ncnc2c1ncn2-c1ccc(Cl)cc1 [AH2635] | 0%
O=C(Nc1n[nH]c2cc(-c3ccccc3F)ccc12)C1CC1 [SB-733371] | 0%
Nc1n[nH]c2nnc(-c3ccccc3)c(-c3ccccc3)c12 [GW554060] | 41%
FC(F)(F)c1ccc(-c2ncn(CCCN3CCOCC3)c2-c2ccncc2)cc1 [SB-217780] | 0%
COc1ccc(-n2cnc3c(N)ncnc32)cc1 [SKF-97236] | 19%
CCC(=O)c1c(-c2ccccc2)c2cc(Cl)ccc2c(=O)n1Cc1cc(C(=O)NC2CC2)n(C)n1 | 0%
CCC(=O)c1c(-c2ccccc2)c2cc(Cl)ccc2c(=O)n1Cc1cc(S(C)(=O)=O)n(CCC(C)(C)O)n1 | 31%
COC(=O)c1c(-c2ccccc2)c2cc(C)ccc2c(=O)n1Cc1ccccc1 | 0%
COc1cc(Nc2ccnc3ccc(C(F)(F)F)cc23)cc(OC)c1OC [GW577382] | 13%
COc1ccc(-c2cc3c(C)nc(N)nc3n([C@H]3CC[C@H](OCCO)CC3)c2=O)cn1 | 0%
Cc1nnc(-c2ccc3ncn(-c4ccc(S(C)=O)cc4)c3c2)o1 (stereo not drawn) | 0%
COc1cc2ncn(-c3cc(OCc4ccc(S(C)(=O)=O)cc4)c(C(N)=O)s3)c2cc1OC [GW869979] | 58%
CCC(=O)c1c(-c2ccccc2)c2cc(Cl)ccc2c(=O)n1Cc1cc(S(C)(=O)=O)n(CC(N)=O)n1 | 0%
